# Laboratory results taken from the supplement of paper PMC6555819.
# Tested on: PPARg homodimer (NR concentration 180 nM)
# Assay: PBM binding z-score (relative to random genomic background probes); higher = stronger binding; sequences stand for … in GC…GCGATTGACAGCGTAGAATGAAGG
# Outline: (§1)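 On custom Agilent 4×180K arrays, double-stranded probes with 34-nt variable regions carried direct-repeat seeds, single-nucleotide variants, half-site ablations or random human genomic background. Ligand-free nuclear receptor dimers were applied for 1 h, and binding was read with antibodies against each partner (one per run). Binding z-scores come from regression-normalized fluorescence, with the random background probes as reference.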
row,Sequence,PBM binding z-score
1,TCATATAGGTACATGCTAGGTGAAAGTCCGATCT,0.444
2,CGAACTAAGTCAAGGACAGTGAATCTCCGCACGC,-0.418
3,AATACAGGGTCACTAGGCGAGAGTAGGTACGAAT,2.09
4,CGTCCAAGGTCAAAGGTCAGAGAAGAGATGACGG,3.77
5,TATAGTTGGTCAAAGGTCACACACTCGAAATGCG,4.52
6,TTACCAAGGTGAAAGGTTGTTGATGCACGCCTTG,0.571
7,ACTAGCAGGCCAAGTTTGGGTCGCTCAAACAAAG,-0.566
8,CTCGAAAGGTCGTGCTCAGGTGAGTAGACCAAAC,3.39
9,GGAACGAGGGCATTCTAGTTGATAGCATGGCGAT,-0.294
10,CCAGACAGCTGAAAGGTAACTCAGTCTGGTACGC,-0.141
11,CGAACTAGGTCATCCAGAACAGTGAATACATTGA,3.59
12,TCTTGTAGATCAGCAGATTAAGAAAGCTGGCCAA,-0.374
13,ACTATTAGTTGACTTAGGGAAACCGATACGACGC,0.412
14,CGAACTGGGTCATTGACAGGACAGTGAATAGTAA,0.71
15,TCTCGGAGGACACCAAGGTCAGAGCTTTCCAGAG,1.73
16,TCTTGTAGACCAATAGAGGTTAAGAAAGTGCGCT,0.191
17,GCTAGTTGGTCAGTAAAAAGTCACACACCGGTCG,0.862
18,AGAACGAGGGCAGGCTGAGTTGATAGCAGAGTAG,-0.517
19,CCGAGGAGGTTATGGGGCATTCAGGCAACGGTGA,1.13
20,CCTAGCAGGCCAATCTGGGTTACTCAAGGCTTGA,-0.705

row,Sequence,PBM binding z-score
1,ACTATTAGTTGACTTAGGGCAAGCGATACGACGC,0.596
2,CCTTACGGGGCACTGACAGGTTATAGCATTTGGA,0.227
3,ATATGTAGGTTATAGGGTCATTCAGTTTGCGCAT,3.17
4,ATCTCTAAGTAACAAGTTCAGTGAAAGAGAGGAC,1.43
5,AGTGAAAGTTCATCTAGGTAACGTAAGATATGCT,2.58
6,TCTAGTAGATCAATAGAGGTTAAGAAAGTGCGCT,0.0842
7,CCTACTGGGCCAAGGTTATTGATCAGTCAAAGCA,0.597
8,ATATGTAGGTTAATGGTCATTCAGGTTGGTTCGC,2.47
9,GATACAGGGTCAGCTAGAGGCCAGTGTATGGAAA,3.5
10,TAGCCTAGGTCAGGTCGGGCCAGTATACGCTATA,0.477
11,GCCTGTAGATCAAGGTTAAGAAAGACTAAGCTAA,-0.292
12,CCTATTAGTTAACCATAAGGGCAACCGAAGCTCG,1.71
13,TAGCCTAGGTCAGATCGGGCCAGAATACGCTATA,0.124
14,CCTGCTAGGTCATGGTCAGATAATCTACAGTATG,1.88
15,AGACTGAGGTTAAGATCAGGGAAACAGAATACAT,0.531
16,GGAACGAGGGCATTCGAGTTGGTAGCATGGCGAT,-0.0441
17,TTACCAAGATGAGCTGAGGTCGTTGATCCAACTC,0.0396
18,TCGGCTAGGTCAGTTGGTCAGCTAACGAGCTGCC,0.3
19,TCTTGTAGATCAAGCCGGTTAAGAAAGCCTGAGT,0.0807

# Tested on: PXR:RXRa (NR concentration 270 nM, RXRa partner concentration 90 nM)
# Assay: as above
# Outline: as §1
row,Sequence,PBM binding z-score
1,TCATATAGGTACATGCTAGGTGAAAGTCCGATCT,0.528
2,CGAACTAAGTCAAGGACAGTGAATCTCCGCACGC,-0.229
3,AATACAGGGTCACTAGGCGAGAGTAGGTACGAAT,3.16
4,CGTCCAAGGTCAAAGGTCAGAGAAGAGATGACGG,7.04
5,TATAGTTGGTCAAAGGTCACACACTCGAAATGCG,6.04
6,TTACCAAGGTGAAAGGTTGTTGATGCACGCCTTG,1.28
7,ACTAGCAGGCCAAGTTTGGGTCGCTCAAACAAAG,-0.33
8,CTCGAAAGGTCGTGCTCAGGTGAGTAGACCAAAC,3.11
9,GGAACGAGGGCATTCTAGTTGATAGCATGGCGAT,1.53
10,CCAGACAGCTGAAAGGTAACTCAGTCTGGTACGC,-0.177
11,CGAACTAGGTCATCCAGAACAGTGAATACATTGA,1.48
12,TCTTGTAGATCAGCAGATTAAGAAAGCTGGCCAA,-0.148
13,ACTATTAGTTGACTTAGGGAAACCGATACGACGC,-0.145
14,CGAACTGGGTCATTGACAGGACAGTGAATAGTAA,1.41
15,TCTCGGAGGACACCAAGGTCAGAGCTTTCCAGAG,2.54
16,TCTTGTAGACCAATAGAGGTTAAGAAAGTGCGCT,3.17
17,GCTAGTTGGTCAGTAAAAAGTCACACACCGGTCG,0.0868
18,AGAACGAGGGCAGGCTGAGTTGATAGCAGAGTAG,0.169
19,CCGAGGAGGTTATGGGGCATTCAGGCAACGGTGA,0.815
20,CCTAGCAGGCCAATCTGGGTTACTCAAGGCTTGA,-0.391

row,Sequence,PBM binding z-score
1,ACTATTAGTTGACTTAGGGCAAGCGATACGACGC,0.255
2,CCTTACGGGGCACTGACAGGTTATAGCATTTGGA,-0.0592
3,ATATGTAGGTTATAGGGTCATTCAGTTTGCGCAT,4.88
4,ATCTCTAAGTAACAAGTTCAGTGAAAGAGAGGAC,1.63
5,AGTGAAAGTTCATCTAGGTAACGTAAGATATGCT,4.68
6,TCTAGTAGATCAATAGAGGTTAAGAAAGTGCGCT,3.18
7,CCTACTGGGCCAAGGTTATTGATCAGTCAAAGCA,0.145
8,ATATGTAGGTTAATGGTCATTCAGGTTGGTTCGC,1.23
9,GATACAGGGTCAGCTAGAGGCCAGTGTATGGAAA,3.29
10,TAGCCTAGGTCAGGTCGGGCCAGTATACGCTATA,1.51
11,GCCTGTAGATCAAGGTTAAGAAAGACTAAGCTAA,0.333
12,CCTATTAGTTAACCATAAGGGCAACCGAAGCTCG,0.409
13,TAGCCTAGGTCAGATCGGGCCAGAATACGCTATA,0.946
14,CCTGCTAGGTCATGGTCAGATAATCTACAGTATG,1.35
15,AGACTGAGGTTAAGATCAGGGAAACAGAATACAT,0.903
16,GGAACGAGGGCATTCGAGTTGGTAGCATGGCGAT,2.69
17,TTACCAAGATGAGCTGAGGTCGTTGATCCAACTC,1.87
18,TCGGCTAGGTCAGTTGGTCAGCTAACGAGCTGCC,0.186
19,TCTTGTAGATCAAGCCGGTTAAGAAAGCCTGAGT,0.392
